According to PubChem BioAssay (NCI):
The panel holds about 79,000 compounds, 15% with a hit somewhere; the sample as a whole holds those more often. No stated cut-off is given here; in the data, active means growth inhibition above about 70%; inactive means the rest.

Experiments:
[1] = NCI Yeast Anticancer Drug Screen. Data for the rad50 strain (AID 155);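 further: 0% = growth of vehicle-only cultures of the same strain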; details: S. cerevisiae rad50 strain growth inhibition; at 50.0 µM; active compounds read high
How it was run: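 Compounds were tested on a yeast strain with an engineered DNA damage repair alteration; the reported value is growth inhibition normalised to vehicle treatment.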

[2] = NCI Yeast Anticancer Drug Screen. Data for the mec2-1 strain (AID 157); details: S. cerevisiae mec2-1 strain, at 50.0 µM, active compounds read high
How it was run: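 Yeast mec2-1 mutant treated with compound. Readout: growth inhibition vs vehicle controls.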

[3] = NCI Yeast Anticancer Drug Screen. Data for the sgs1 mgt1 strain (AID 161);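 further: 0% = growth of cultures given vehicle only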; details: S. cerevisiae sgs1 mgt1 strain, at 50.0 µM, active compounds read high
How it was run: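 Test agents were incubated with a DNA-repair-mutant yeast strain. Growth was then read and compared against vehicle-treated controls.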

[4] = NCI Yeast Anticancer Drug Screen. Data for the cln2 rad14 strain (AID 165);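 further: 0% = growth equal to vehicle treated cultures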; details: S. cerevisiae cln2 rad14 strain, at 50.0 µM, active compounds read high
How it was run: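 cln2 rad14 yeast strain; compound exposure; growth inhibition read vs vehicle controls.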

[5] = NCI Yeast Anticancer Drug Screen. Data for the bub3 strain (AID 167); details: S. cerevisiae bub3 mutant strain, at 50.0 µM, active compounds read high
How it was run: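 Growth of a checkpoint-deficient yeast mutant is measured after compound exposure. Values represent inhibition relative to vehicle.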

[6] = NCI Yeast Anticancer Drug Screen. Data for the mlh1 rad18 strain (AID 175); details: S. cerevisiae mlh1 rad18 strain growth inhibition; at 50.0 µM; active compounds read high
How it was run: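 Yeast w/ defined DNA-repair lesions; compound exposure; growth vs vehicle controls → % inhibition.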

Measured: growth inhibition

O=C(O)c1cc(C(=O)O)c(-c2ccccc2)c(-c2ccccc2)c1
inactive: [1] 8.9% | [2] 2.25% | [3] -4.05% | [4] 0.65% | [5] 1.4% | [6] -5.3%

CCCCc1c(OCC)cc2n(CC)c3ccccc3n2c1=O
inactive: [1] -8.45% | [2] -9.85% | [3] 0.8% | [4] -10.9% | [5] -45% | [6] -11.9%

COC(=O)CCc1cc(=O)oc2ccc3cc(CC(=O)OC)oc3c12
inactive: [1] 5.75% | [2] -7.65% | [3] 4.7% | [4] -6.1% | [5] -7.2% | [6] 2.15%
